TDP-43 rescue: qHTS of TDP-43 Inhibitors: NCGC Sytravon Library Screen. yeast TDP-43 toxicity rescue, BacTiter-Glo growth, 24 h. Potency, µM (highest dose often 46.1 µM), hits mostly activators. 45,000 tested, 0.45% active. AID 1347073, 2019; active means well fitted activation curve with a large enough effect; further: 0% is about no effect; nearly all actives have a fitted effect of over 55% in size
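TDP-43-expressing yeast, pregrown in raffinose, seeded at OD600 0.02 in galactose medium with compound for 24 hr at 30 deg C. Growth read by BacTiter-Glo luminescence, so rescue of toxicity appears as activation.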
* hit, by the source's call; i = inactive. Many of the other results were omitted from the sample, so hits are more common in it than they were. Potency means the concentration at half of the fitted maximal effect.

SMILES	TDP-43 rescue
CC(=O)OC[C@H]1COc2ccc3ccccc3c2[C@H]1N(C)C(C)=O	i
COC(=O)c1cc(OC)c(OC)cc1NC(=O)c1ccc(Br)o1	i
O=C(CSCc1ccc(Cl)cc1)Nc1ccccc1O	i
COc1cc(-c2cc3nc(NCc4cccc(Cl)c4)ccn3n2)cc(OC)c1OC	14µM*
CC(C1CC2CCC1C2)N1CC(O)=C(c2nc3ccccc3[nH]2)C1=N (stereo not drawn)	i
CC1=C([N+](=O)[O-])C(c2ccc(Cl)cc2)NC(=O)N1C (stereo not drawn)	i
CC1CCCN(CC(=O)NNC(=O)COc2ccc(Br)cc2)C1 (stereo not drawn)	i
OC(c1ccccc1)c1ncc(-c2cccc(OCc3ccccc3)c2)[nH]1 (stereo not drawn)	i
COc1ccc(-c2csc(NCc3ccco3)n2)cc1C	18µM*
Cc1ccc(NC(=S)c2nc3ccccc3[nH]2)c(C)c1	10µM*
CC(C)NC(=O)C1(C)CCN1C/C=C/c1ccccc1 (stereo not drawn)	i
Cc1cccc(C)c1NC(=O)CN(C)CC(=O)N1CC(=O)Nc2ccccc21	i
Cc1ccc(C(=O)OCC(=O)N2CCCC2)cc1	i
Cc1ccc(S(=O)(=O)NCc2ccc(C(=O)NCCN(Cc3ccccc3)C(C)C)cc2)cc1	i
CCc1ccc(C(C(=O)NC2CCCCC2)N(C(=O)c2csnn2)C2CC2)cc1 (stereo not drawn)	i
Cc1ccc2c(c1)C(O)(CC(=O)/C=C/C=C/c1ccccc1)C(=O)N2 (stereo not drawn)	i
COc1cc(/C=C(\C#N)C(=O)Nc2cccc3ncccc23)cc(OC)c1OC	i
O=S(=O)(c1cccc(Br)c1)N1CCN(CCc2ccccc2)CC1	i
O=S(=O)(c1ccc2ncn(O)c2c1)N1CCOCC1	i
COc1cccc(OC)c1NC(=O)CN1CCN(C)CC1	i
NC(=O)c1ccc2c(c1)OCCO2	i
O=C(Nc1ccc(N2CCOCC2)cc1)c1cc2c(s1)CCCCC2	16µM*
O=C(O)c1ccccc1OCCOc1ccccc1	22µM*
N/C(=N\OC(=O)c1ccc([N+](=O)[O-])cc1)c1cccnc1	i
Cn1nc(C2CC2)cc1NC(=O)C1(C)CCN1C(=O)CC(c1ccccc1)c1ccccc1 (stereo not drawn)	i
SMILES	TDP-43 rescue
O=C(Cc1ccccc1F)NCC(=O)Nc1ccccc1Br	i
CC1CN(C(=O)CS(=O)(=O)Cc2ccccc2)CC(C)O1 (stereo not drawn)	i
CC(C)Cc1nnc(NC(=O)c2cc3c(s2)CCC3)s1	i
COc1ccc(NC(=O)C/C(C)=N/NC(=O)c2cccs2)c([N+](=O)[O-])c1	i
O=C(Nc1cc(Cl)ccc1Cl)C1Cc2ccccc2O/C1=N\O (stereo not drawn)	11µM*
COc1ccc(-c2[nH]ncc2C(=O)NCc2ccccc2OC)cc1	i
COCCNC(=S)N/N=C(\C)c1cccc(C(F)(F)F)c1	i
CCOC(=O)C1(C)CCN1C(=O)c1cccc(C#N)c1 (stereo not drawn)	i
CC(C)N1CCC(C)(C(=O)Nc2cccc3c2CCCC3)C1 (stereo not drawn)	i
N/C(=N\OC(=O)Cc1ccc([N+](=O)[O-])cc1)c1ccc([N+](=O)[O-])cc1	i
Cc1c(C(=S)Nc2ccccc2)cnn1-c1ccc([N+](=O)[O-])cc1	i
O=C(COC(=O)CSc1ccc2ccccc2c1Br)NC1CC1	22µM*
CCn1c(C)nc2cc(C(=O)N/N=C/c3cccc(OC)c3O)ccc21	i
CCOC(=O)COc1ccccc1/C=N/O	i
Cc1c(C(=O)O)oc2c1-c1nn(Cc3ccccc3Cl)cc1CC2	11µM*
COc1ccc(C(=O)NC(=S)N2CCCCC2)cc1[N+](=O)[O-]	i
Cn1c(N)c(C(=O)COC(=O)/C=C/c2ccc(Cl)c(Cl)c2)c(=O)n(C)c1=O	i
N/C(Cc1ccc([N+](=O)[O-])cc1)=N\OC(=O)c1ccc2ccccc2c1	8.9µM*
O=C(Nc1ccc(C(=O)O)cc1)/C(=C/c1ccc2c(c1)OCO2)NC(=O)c1cccc(Br)c1	i
CC(=O)c1ccc(NC(=O)Cc2ccsc2)cc1	i
[O-][n+]1cccc2c(Br)cc(Br)c(O)c21	7.9µM*
COc1cc(SC)ccc1C(=O)Nc1ccc2c(c1)CCC2	i
COc1cccc(NC(=O)COC(=O)CCSc2ccccc2)c1	i
COc1ccccc1/C=N/NC(=O)c1c(-c2ccccc2)noc1C	i
CCCNS(=O)(=O)c1ccc(CCC(=O)Nc2ccc3c(c2)OCCO3)cc1	i
SMILES	TDP-43 rescue
CCOC(=O)c1oc2c(c1C)-c1nn(Cc3ccccc3Cl)cc1CC2	i
C#CCOc1nc(Nc2cccc([N+](=O)[O-])c2)nc(OCC#C)n1	i
CCCC(C)c1nnc(NC(=O)COc2ccc3c(c2)OCO3)s1 (stereo not drawn)	i
O=C(Cc1ccc(F)cc1)N1CCC(N2CCC(C(=O)N3CCOCC3)CC2)CC1	i
CCN1CCN(C(c2ccccc2)c2sc3nc(-c4ccco4)nn3c2O)CC1 (stereo not drawn)	i
Cc1cccc(NC(=O)CSc2nnc(NC(=O)C3CC3)s2)c1C	i
O=S(=O)(c1cc(C(F)(F)F)ccc1Cl)N1CCN(c2ncnc3ccccc23)CC1	i
O=C(COc1c(F)c(F)c(C(F)(F)F)c(F)c1F)Nc1ccc(N2CCOCC2)c(Cl)c1	13µM*
COC(=O)c1ccc(CSc2ncnc3c2nnn3-c2ccc(F)cc2)o1	i
COc1ccc2c(c1)[nH]c1c(Cl)ncnc12	14µM*
CC(C)Oc1ccc(/C=N/NC(N)=S)cc1	13µM*
COc1ccccc1OCC(=O)NCCSCc1ccccc1Cl	i
O=C(Cn1cc(C(F)(F)F)ccc1=O)N1CCCc2ccccc21	i
COc1ccc(S(=O)(=O)Nc2cc(C(=O)NCCCN3CCOCC3)ccc2N2CCOCC2)cc1	i
CCCCNC(=O)c1ccc2nc(CC)c(N(CC)CCN(C)C)n2c1	i
O=Cc1cn(CC(=O)N2CCCCC2)c2ccccc12	i
CN1CCN(/C=C2\SC(=S)NC2=O)CC1	i
N#C/C(=C\c1ccc(N2CCOCC2)o1)C(=O)Nc1ccc(O)cc1	i
Cc1ccc(C)c(C2C(=O)c3ccccc3C2=O)c1	i
CCOc1ccc(C(=O)NC2CCN(C(=O)Nc3ccc(F)cc3)CC2)cc1	i
CCOc1ccccc1NC(=O)c1ccccc1-c1ccccc1	i
COc1ccc(CN2CCC(n3nccc3NC(=O)C3CC3)CC2)cc1O	i
COc1ccc(-c2csc(C(C)(O)c3cccc(F)c3)n2)cc1 (stereo not drawn)	14µM*
Cc1csc(NC(=S)NC(=O)c2ccccc2)n1	i
